High-throughput results from PubChem.
Compounds with a hit are over-represented: about 2.3% of the library has one in this group of screens.
HepG2 tox – qHTS for Inhibitors of TGF-b: Cytotox Counterscreen | HepG2 CAGA-GFP viability, ATP luminescence, 18 h | Potency, µM (top dose mostly 46.1 µM), without a hit: at the highest dose activity change, negative = cytotoxicity, hits mostly cytotoxic | 410,000 compounds, 0.76% hits | AID 588856, 2011
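CellTiter-Glo luminescence gave cytotoxicity after 18 hours at 37 degrees C. The cells were HepG2 CAGA-GFP in 1% FBS DMEM, stimulated with 500 pg/mL TGF-beta after compound addition. %Activity was normalised to no-cell wells (complete cell-killing) and DMSO (no toxicity), and curves were fitted and classified.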
S2 tox – Viability Counterscreen for Primary qHTS for Inhibitors of ATXN expression. Potency, µM (highest dose often 56.7 µM), hits mostly cytotoxic. S2 cells (HEK-293 line with an ATXN2-luciferase reporter) viability, CellTiter-Fluor protease fluorescence, 24 h. 400,000 compounds, 0.49% hits. AID 651635, 2014; further: nearly all actives have a fitted effect of over 40% in size
TGFb inhibitor – qHTS for Inhibitors of TGF-b | Potency, µM (series often up to 46.1 µM), without a hit: at the highest dose activity, negative = inhibition, most hits filed as inhibitors | AID 588855, 2011 | HepG2 CAGA-GFP TGF-b/SMAD3 reporter, GFP fluorescence, 18 h; TGF-beta stimulated, 500 pg/mL final | 410,000 compounds, 1.2% hits; further: on the % scale 0 is the no-effect control and ±100 the full control effect; nearly all actives have a fitted effect of over 65% in size
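GFP signal (ex488/em500-530) from TGF-beta-stimulated HEPG2 CAGA-GFP cells, 500 pg/mL final, 18 h at 37 degrees C in DMEM plus 1% FBS, normalized to unstimulated and DMSO-stimulated controls.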
ATXN2 expr inh – Primary qHTS for Inhibitors of ATXN expression. HEK-293 ATXN2-luciferase reporter, luminescence, 24 h. Potency, µM (doses to about 57 µM), without a hit: top-dose activity change, negative = inhibition, usual class: inhibitors. 360,000 compounds, 0.72% hits; further: on the % scale 0 is the no-effect control and ±100 the full control effect; nearly all actives have a fitted effect of over 55% in size
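ATXN2-luciferase reporter cells (luciferase flanked by upstream and downstream ATXN2 gene portions) were treated 24 h at 37 °C with compounds at up to 57 uM. SteadyGlo luminescence gave expression; GF-AFC fluorescence gave viability.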
An asterisk follows results filed as active; i = inactive; ? = inconclusive; . = no result given; ! = a repeat was not active; [ ] = another dose, or the depositor's remark. The call rests on the fitted dose curve; in most records, active means well fitted curve in the direction sought with a large enough effect; inconclusive means small, poorly fitted or top-dose-only effect, or another doubt; inactive means no such curve, though single readings can be large; an effect the other way counts as inactive or inconclusive. Potency means the concentration at half of the fitted maximal effect.

SMILES	HepG2 tox	S2 tox	TGFb inhibitor	ATXN2 expr inh
CCC(CC)(CNC(=O)CCCO)c1cccc(OC)c1	.	i	.	9%
COc1ccc2nc(NC(=O)c3nc(S(=O)(=O)Cc4cccc(C)c4)ncc3Cl)sc2c1	-97%	.	?	.
CCN1C[C@]2(OC(=O)c3ccccc3NC(C)=O)CC[C@H](OC)[C@@]34[C@H]5CC6[C@@H](OC)C[C@](O)(C(C[C@@H]23)[C@@H]14)[C@@]5(O)[C@@H]6OC	.	.	.	4%
CCc1cccc(NC(=O)CN2C(=O)CN=C(c3ccccc3F)c3cc(Cl)ccc32)c1	-55%	.	13µM*	.
COc1cccc(NC(=O)C2CCN(c3nnc(C)c4c(C)n(-c5ccccc5)nc34)CC2)c1	-38%	?	?	?
COC1CC2C=C(C)C=CC=CC(=O)NC(c3ccccc3)CC=CCCC(O)CC(=O)C2=C1O (stereo not drawn)	-110%	14µM*	?	2.8µM*
C[n+]1c2cc(N)ccc2cc2ccc(N)cc21	-28%	.	-100%	3.2µM*
C[C@@H]1CN([C@H](C)CO)C(=O)CCCn2nncc2CO[C@@H]1CN(C)C(=O)Nc1ccc(N2CCCCC2)cc1	-11%	?	-2%	9%
O=C(Cn1c(=O)oc2cc(S(=O)(=O)N3CCCCCC3)ccc21)NCc1ccccc1Cl	-43%	.	?	.
CCN(CC)c1ccc(C=C2C(=O)NC(=S)NC2=O)cc1	16µM*	?	18µM*	.
Cc1ccc(C(=O)N[C@@H](C)CN2C3=NC[C@H](Cc4ccccc4)N3C[C@H]2Cc2ccc(O)cc2)cc1Br	11µM*	.	13µM*	25µM*
Cc1nnc2n1-c1sc(CCC(=O)N3CCOCC3)cc1C(c1ccccc1Cl)=NC2	.	?	.	-1%
Cc1cccc(CN2C(=O)CN=C(c3ccccc3)c3cc(Cl)ccc32)c1	-41%	.	16µM*	.
CCCCCn1c(NC(=O)c2ccco2)c(C(=O)OCC)c2nc3ccccc3nc21	16µM*	i	20µM*	?
COc1cc(CC(C)N)cc2c1OCO2 (stereo not drawn)	.	i	.	-11%[116 µM]
N[C@@H](Cc1ccc(Oc2cc(I)c(O)c(I)c2)c(I)c1)C(=O)O	.	i	.	3%
COCCCNC(=O)c1c(NC(=O)c2ccco2)n(Cc2ccccc2)c2nc3ccccc3nc12	-28%	i	-29%	-23%
Cn1nc(-c2ccccc2)nc2c(=O)n(C)c(=O)nc1-2	1µM*	.	0.56µM*	.
O=c1[nH]c(O)c(N=Nc2cc([N+](=O)[O-])ccc2O)c(=O)[nH]1	1%	9.5µM*	-1%	4%
CC1(C)C(C(=O)N2CCN(c3ccc(Cl)cc3)CC2)C1(C)C	-23%	i	-17%	?
O=C1NC(=O)N(c2ccccc2)C(=O)/C1=C/C=C/c1ccco1	-98%	18µM*	?	.
Cc1nnc2n1-c1sc(CCc3ccc(CC(C)C)cc3)cc1C(c1ccccc1Cl)=NC2C (stereo not drawn)	.	32µM*	.	35µM*
Cc1ccc(S(=O)(=O)N(CC(=O)NCCSc2ccc(Cl)cc2)c2ccccc2C)cc1	-11%	?	?	-22%
O=c1[nH]c2ccccc2n1C1CCN(C(CCc2ccccc2)c2nnnn2Cc2ccccc2)CC1 (stereo not drawn)	-91%	8.9µM*	?	8.9µM*
COc1ccc2oc(-c3cccc(NC(=O)c4ccc(C#N)cc4F)c3)nc2c1	-15%	?	10%	0%
SMILES	HepG2 tox	S2 tox	TGFb inhibitor	ATXN2 expr inh
CC(=O)C1=C(O)C2(C)c3c(O)c(C)c(O)c(C(C)=O)c3OC2CC1=O (stereo not drawn)	-51%	i	?	.
C[C@]12CC[C@H](O)C[C@H]1CC[C@@H]1[C@@H]2CC[C@]2(C)[C@@H](C3=CC(=O)OC3)CC[C@]12O	-42%	?	?	0.32µM*
O=C1NC(=O)C(=Cc2ccc(-c3ccc(S(=O)(=O)N4CCOCC4)cc3)o2)C(=O)N1	-10%	i	-6%	2%
COc1ccc(OC)c(CC(C)N)c1 (stereo not drawn)	.	?	.	2%[116 µM]
O=C(NCCN1CCC2(CC1)C(=O)NCN2c1cccc(F)c1)c1ccc2ccccc2c1	.	32µM*	.	13µM*
COC1C(O)C(C)OC(OC2C(Oc3cccc4c(O)c5c(=O)oc6ccc(C)c7c(=O)oc(c34)c5c67)OC(C)C(O)C2O)C1O (stereo not drawn)	6%	i	3%	10µM*
CC(C)N(CCNC(=O)CN1CCCC1=O)C(C)C	.	.	.	0%
O=C1C=CC[C@@H]2[C@H]3CCCN4CCC[C@@H](CN12)[C@@H]34	.	.	.	1.5µM*
O=C(Nc1ccc(Cl)c(C(F)(F)F)c1)NC1CC2CCCC(C1)N2Cc1ccccc1 (stereo not drawn)	-115%	?	20µM*	?
Nc1ccc2ccccc2c1	5%	i	5%	26%
CC1CCC(C(C)C)C(OC(=O)Cn2c(COc3ccccc3)[n+](C)c3ccccc32)C1 (stereo not drawn)	20µM*	25µM*	13µM*	?
O=[N+]([O-])/N=C1\NCCN1Cc1ccc(Cl)nc1	.	i	.	8%
C[C@H](CO)N1C[C@H](C)[C@H](CN(C)S(=O)(=O)c2ccc(Cl)cc2)OCc2ccccc2-c2c(n(C)c3ccccc23)C1=O	-19%	?	?	?
NC(=Nc1ccccc1)NN=Cc1c[nH]c2ccccc12	-45%	?	?	-3%
CNC(=O)Nc1ccc(C(=O)N/N=C\C23CC[C@@H](O)CC2(O)CC[C@@H]2[C@@H]3CCC3(C)C(C4=CC(=O)OC4)CCC23O)cc1 (stereo partly drawn)	-30%	i	-3%	?
COc1ccc(C(c2nnnn2Cc2ccccc2)N2CCC(n3c(=O)[nH]c4ccccc43)CC2)cc1 (stereo not drawn)	1%	.	?	?
Cc1cccc(N2C(=O)NC(=O)/C(=C\C=C\c3ccco3)C2=O)c1	-38%	?	8.9µM*	?
Cc1cc(/C=C2\C(=O)NC(=O)N(c3ccc(Cl)cc3)C2=O)c(C)n1-c1sc2c(c1C#N)CCCC2	-47%	?	3.5µM*	.
CCOC(=O)[C@]12Cc3cc(Cl)ccc3[C@H]1N(Cc1ccccc1)C(=O)c1ccccc12	-14%	i	?	-25%
CC(O)CN1CCN(CC(=O)[O-])CCN(CC(=O)[O-])CCN(CC(=O)[O-])CC1.[Gd+3] (stereo not drawn)	.	i	.	8%
O=C1NC(=O)N(Cc2ccco2)C(=O)/C1=C/C=C/c1ccco1	-25%	?	7.1µM*	?
COc1ccccc1CNC(=O)Cn1c(=O)oc2cc(S(=O)(=O)N3CCC(C)CC3)ccc21	-33%	i	?	-20%
C[C@@H]1O[C@@H](O[C@H]2C[C@@H](O)[C@]3(CO)[C@@H]4C(CC[C@]3(O)C2)[C@@]2(O)CC[C@H](C3COC(=O)C3)[C@@]2(C)C[C@H]4O)[C@H](O)[C@H](O)[C@H]1O (stereo partly drawn)	-55%	?	?	1.6µM*
CCCOc1ccc(C(=O)Nc2ccc(-c3cc4ccccc4oc3=O)c(C)c2)cc1	-22%	?	-28%	?
CC1(C)CC/C(=C/c2ccc(Cl)cc2)C1(O)Cn1cncn1 (stereo not drawn)	.	i	.	-9%[116 µM]
C[C@@H]1O[C@@H](O[C@@H]2C=C3CC[C@@H]4[C@@H](CC[C@]5(C)[C@H](c6ccc(=O)oc6)CC[C@@]45O)[C@@]3(C)CC2)[C@H](O)[C@H](O)[C@H]1O	-61%	.	0.32µM*	0.019µM*
CCOc1cc(CNCCc2c[nH]c3ccccc23)cc(Cl)c1OC	-94%	?	16µM*	?
